# Test results reported in PubChem BioAssay AID778 (Sanford-Burnham Center for Chemical Genomics, 2007).
# About 20,000 (21%) of roughly 96,000 compounds were called active. Only a sample is shown. Values without a mark were called inactive.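 Rule for the calls: active = CYP2C19 inhibition above a set limit at 5 µM in the primary screen (cut at about 50% in these data); inactive = the rest.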
# Target: Cytochrome P450 2C19 (Homo sapiens) (UniProt P33261)
# Experiment: blockers of cytochrome P450 2C19 activity – biochemical, luminescence, ADME assay, primary screen (AID 778);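 note: plate controls were negative control wells for no effect and 2.5 mM tranylcypromine positive control for full effect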
# Conditions: CYP2C19 Supersomes, luciferin-H EGE luminescence, 30 min; at 5 µM; hits give high values
# Sequence of Cytochrome P450 2C19 (Homo sapiens) (P33261 whole entry, looked up): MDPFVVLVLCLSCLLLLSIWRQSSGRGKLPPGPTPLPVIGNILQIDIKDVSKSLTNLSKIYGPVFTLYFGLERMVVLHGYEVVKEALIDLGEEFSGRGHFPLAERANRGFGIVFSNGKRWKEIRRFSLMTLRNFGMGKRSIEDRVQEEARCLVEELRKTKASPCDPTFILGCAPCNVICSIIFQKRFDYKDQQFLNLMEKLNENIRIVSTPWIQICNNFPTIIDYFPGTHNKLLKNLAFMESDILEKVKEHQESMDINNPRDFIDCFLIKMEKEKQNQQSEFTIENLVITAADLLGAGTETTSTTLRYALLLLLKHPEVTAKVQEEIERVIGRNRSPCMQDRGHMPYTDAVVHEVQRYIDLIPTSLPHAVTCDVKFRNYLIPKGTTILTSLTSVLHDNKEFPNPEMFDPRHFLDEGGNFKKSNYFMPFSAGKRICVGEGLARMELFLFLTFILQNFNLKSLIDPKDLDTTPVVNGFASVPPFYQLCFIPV
row,Structure (SMILES),inhibition
1,O=C(c1ccc(Cl)cc1)c1ccc(OCC(O)CN2CCCCC2)cc1 (stereo not drawn),8.8%
2,O=C(Nc1ncccn1)c1cccs1,-3.9%
3,CCOc1ccc(C(=O)NC(C(=O)NCc2ccccn2)C(C)C)cc1 (stereo not drawn),26.7%
4,COc1ccccc1-n1cnc2cc(C(=O)NCC3CCCO3)ccc21 (stereo not drawn),13.8%
5,CCOC(=O)N1CCN(C(=O)c2nn(-c3ccc(C)cc3)c(=O)c3c2c2ccccc2n3C)CC1,-2.9%
6,Cc1ccccc1N1C(=O)C2ON(c3ccccc3)C(c3ccncc3)C2C1=O (stereo not drawn),94.6% (active)
7,S=c1[nH]nc2c3c4c(sc3ncn12)CCCC4,-8.5%
8,CCOC(=O)C1CCN(C(=O)Nc2ccc(Cl)cc2)CC1,63.1% (active)
9,CCN(CC)P(=O)(C(NC(=O)OC)C(F)(F)C(F)(F)C(F)(F)C(F)F)N(CC)CC (stereo not drawn),10%
10,CC1=CC(=O)C=CC1(C)C(Cl)(Cl)Cl (stereo not drawn),9.4%
11,Cn1c(=O)[nH]c(=O)c2c1nc(CN(Cc1ccccc1)Cc1ccccc1)n2CCN1CCOCC1,14.9%
12,CSc1ccc(C#N)cc1NC(=O)c1cccc(Cl)c1,17.9%
13,O=C(CN1CCN(c2ncc(C(F)(F)F)cc2Cl)CC1)Nc1ccc2c(c1)OCO2,22%
14,CCCSc1nc2c(c(=O)[nH]c(=O)n2C)n1CCc1ccccc1,26%
15,O=C(c1ccccc1)C(Cn1cncn1)C(Sc1ccccc1)c1ccccc1 (stereo not drawn),99.3% (active)
16,CCOc1cc(NC(=O)c2ccco2)c(OCC)cc1NC(=O)COc1ccccc1,24.6%
17,CS(=O)(=O)Nc1cccc(C2=NN(S(=O)(=O)c3ccccc3)C(c3cccs3)C2)c1 (stereo not drawn),72.2% (active)
18,CC(=O)NC1=NC(=O)CS1,6%
19,CC(C)c1cc(C(N)=O)c(NC(=O)c2cccc(COc3ccc(Br)cc3)c2)s1,5.8%
20,CCCCCCc1cc2cc(-c3nnc(-c4ccccc4)o3)c(=O)oc2cc1O,27.4%
21,C=CCn1c(SCc2cc(C(=O)OC)c(C)o2)nnc1-c1ccncc1,92.1% (active)
22,COc1ccc(OC)c(N=Cc2c(O)[nH]c3ccccc23)c1,7.7%
23,Cc1ccc2c(NC(=O)C3CC3)cccc2n1,3.3%
24,CCOC(=O)C1CCN(C(=O)CSc2cc(=O)n(C)c3ccccc23)CC1,2.4%
25,COc1ccc(-c2nc(-c3ccccc3)no2)c(OC)c1,12.8%
26,O=C(/C=C/c1cccs1)c1cc(Cl)ccc1OC(=O)N1CCOCC1,90.6% (active)
27,C=CCn1c(=O)c2ccccc2n2c(SCC(=O)N3CCCc4ccccc43)nnc12,36.5%
28,Cc1ccc(OCc2nnc(NC(=O)OCC(C)C)s2)cc1,5.9%
